Results on 15 compounds are retold here after PubChem BioAssay (EPA / NIEHS).

Inconclusive results are not listed. Calls of active or inactive are those of the source. How the source made its calls: active means hit-call score of the fitted dose curve at least 0.9, where 1 is the maximum; inconclusive means response in the unintended direction; inactive means score below 0.9.

A short description of the first assay: Tanguay_ZF_120hpf_TRUN_legacy: (Legacy) Oregon State University Tanguay Lab 120 Hour Post-fertilization zebrafish Assay for Truncated Body (AID 2283655). The gist of the method:
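Dechorionated Tropical 5D wild-type embryos placed singly from 6 hpf and statically exposed to 120 hpf at 28C, final DMSO 0.64%. Truncated body scored as present/absent by brightfield; not scored in dead embryos.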
`CCCCC(CC)COC(=O)c1ccc(C(=O)OCC(CC)CCCC)cc1` (stereo not given): the compound was classed as inactive.
The same measure, in the same setting: under `NC(=O)NO` stands “inactive”; under `CCc1cc(SCc2sc(-c3ccc(C(F)(F)F)cc3)nc2CN2CCN(c3ccc(OC)cc3)CC2)ccc1OCC(=O)O`, “inactive”; under `CC1=CC(=O)CC(C)(C)C1`, “inactive”.
On the same count and under the same terms, under `CC(C)=CCC/C(C)=C/CO` stands “inactive”.
Consider `Clc1nc(Cl)c(Cl)c(Cl)c1Cl`, for which the compound was called inactive.
On the same count and under the same terms, under `CC(=O)OC[C@H]1O[C@@](COC(C)=O)(O[C@H]2O[C@H](COC(C)=O)[C@@H](OC(C)=O)[C@H](OC(C)=O)[C@H]2OC(C)=O)[C@@H](OC(C)=O)[C@@H]1OC(C)=O` stands “inactive”; under `CCCCC(CC)COC(=O)CCCCCCCCC(=O)OCC(CC)CCCC` (stereo not given), “inactive”.
Turning to `CC(C)=CCC/C(C)=C\CO`, the result was inactive.

A further assay can be described thus: Tanguay_ZF_120hpf_NC_legacy: (Legacy) Oregon State University Tanguay Lab 120 Hour Post-fertilization zebrafish Assay for Notochord and Tail Malformation (AID 2283656). The gist of the method:
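Dechorionated 5D zebrafish, 1/well from 6 hpf; static exposure to 120 hpf, 28C, sealed, dark; final DMSO 0.64% v/v. NC scored binary (present/absent); dead embryos not scored. Fit vs DMSO baseline, gain direction.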
For the compound `C=CCCCCCCCCC(=O)O`, the compound was called inactive.
On the same count and under the same terms, under `CC[C@H]1OC(=O)[C@H](C)[C@@H](O[C@H]2C[C@@](C)(OC)[C@@H](O)[C@H](C)O2)[C@H](C)[C@@H](O[C@@H]2O[C@H](C)C[C@H](N(C)C)[C@H]2O)[C@](C)(O)C[C@@H](C)C(=O)[C@H](C)[C@@H](O)[C@]1(C)O` stands “inactive”; under `CCN(C(=O)c1cc(C)cc(OC[C@H](C)Nc2ccncc2)c1)C(C)C`, “inactive”.
On to `CCNc1ccccc1`, for which the call was inactive.
The same measure, in the same setting: under `CCC(C)(C)C(=O)O[C@H]1C[C@@H](C)C=C2C=C[C@H](C)[C@H](CC[C@@H]3C[C@@H](O)CC(=O)O3)[C@H]21` stands “inactive”; under `CC[C@H](C)C(=O)O[C@H]1C[C@@H](C)C=C2C=C[C@H](C)[C@H](CC[C@@H]3C[C@@H](O)CC(=O)O3)[C@H]21`, “inactive”.
